Results reported in the supplement of paper PMC10849652.
Targets with a hit are over-represented here; the source holds about 8,800 in all. About 0.5% of all pairs of compound and target were hits. A number with no mark means an inactive call.

Columns and labels:
Assay in all cases: log2 fold change, soluble protein after heating vs DMSO (PISA); higher = thermal stabilisation; K562 lysate, 10 uM; active = over 0.2 and 3.5 SD of the protein, either way, in both replicates (recomputed)
[1] = compound: C1=CC=C(C=C1)[C@H](COC2=CC3=C(C=C2)NC(=O)N3)NC(=O)C4=CC=CN(C4=O)CC5=CC(=C(C=C5)F)F
Outline: (§1)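 Thermal stability, expressed as log-two fold change relative to solvent controls, is given from duplicates. Crude K562 extract in PBS pH 7.4 with 1 mM MgCl2, at 1 mg/mL protein, was treated with 10 μM compound for 30 min and heated in aliquots for 3 min across 48°C-58°C. After pooling, adjustment to 0.5% NP-40 at 4°C and centrifugation at 21,000xg for 90 min, supernatant protein was measured by TMTpro 16plex LC-MS/MS with channel sums equalised.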

[2] = compound: CC1=C(SC2=C1C(=N[C@H](C3=NN=C(N32)C)CC(=O)N)C4=CC=C(C=C4)Cl)C
Outline: as §1

[3] = compound: CC1=C2C(=CC=C1)N=C(N(C2=O)C3=CC=CC=C3C)CN4C=NC5=C(N=CN=C54)N
Outline: as §1

[4] = compound: Cc1sc2c(c1C)C(c1ccc(Cl)cc1)=N[C@@H](CC(=O)OC(C)(C)C)c1nnc(C)n1-2
Outline: as §1

[5] = compound: c1ccc([C@@H]2C[C@H]2NC2CCNCC2)cc1
Outline: as §1

UniProt O14617, sequence (O14617 whole entry, looked up): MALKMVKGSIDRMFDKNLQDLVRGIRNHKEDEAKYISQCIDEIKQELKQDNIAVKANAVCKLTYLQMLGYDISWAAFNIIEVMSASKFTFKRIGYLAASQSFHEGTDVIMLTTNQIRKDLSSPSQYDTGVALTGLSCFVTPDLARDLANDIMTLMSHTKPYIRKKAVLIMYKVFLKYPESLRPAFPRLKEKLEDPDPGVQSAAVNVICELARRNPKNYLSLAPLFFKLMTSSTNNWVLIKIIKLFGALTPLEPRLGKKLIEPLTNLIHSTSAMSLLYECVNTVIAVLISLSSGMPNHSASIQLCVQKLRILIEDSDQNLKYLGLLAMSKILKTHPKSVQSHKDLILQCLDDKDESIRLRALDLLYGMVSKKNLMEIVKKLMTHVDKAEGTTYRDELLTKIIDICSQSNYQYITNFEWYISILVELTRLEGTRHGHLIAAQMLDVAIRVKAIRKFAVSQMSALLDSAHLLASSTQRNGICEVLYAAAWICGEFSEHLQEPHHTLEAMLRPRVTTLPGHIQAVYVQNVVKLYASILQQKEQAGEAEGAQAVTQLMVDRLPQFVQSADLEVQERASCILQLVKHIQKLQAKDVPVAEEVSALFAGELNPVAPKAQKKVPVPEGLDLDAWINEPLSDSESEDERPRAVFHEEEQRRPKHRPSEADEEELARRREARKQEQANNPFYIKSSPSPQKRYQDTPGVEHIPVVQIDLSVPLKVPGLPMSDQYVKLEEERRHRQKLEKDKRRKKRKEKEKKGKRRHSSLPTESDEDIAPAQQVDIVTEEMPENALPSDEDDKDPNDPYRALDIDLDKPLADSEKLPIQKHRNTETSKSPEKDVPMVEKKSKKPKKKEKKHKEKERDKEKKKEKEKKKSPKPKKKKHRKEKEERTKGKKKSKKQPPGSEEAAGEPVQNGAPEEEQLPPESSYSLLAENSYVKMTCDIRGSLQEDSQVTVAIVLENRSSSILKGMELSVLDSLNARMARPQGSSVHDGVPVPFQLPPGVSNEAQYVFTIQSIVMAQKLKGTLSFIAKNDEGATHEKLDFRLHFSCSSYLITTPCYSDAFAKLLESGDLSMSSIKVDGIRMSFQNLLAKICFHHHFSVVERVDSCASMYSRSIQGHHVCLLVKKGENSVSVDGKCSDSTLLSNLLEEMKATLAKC
UniProt Q9Y6B7, sequence (Q9Y6B7 whole entry, looked up): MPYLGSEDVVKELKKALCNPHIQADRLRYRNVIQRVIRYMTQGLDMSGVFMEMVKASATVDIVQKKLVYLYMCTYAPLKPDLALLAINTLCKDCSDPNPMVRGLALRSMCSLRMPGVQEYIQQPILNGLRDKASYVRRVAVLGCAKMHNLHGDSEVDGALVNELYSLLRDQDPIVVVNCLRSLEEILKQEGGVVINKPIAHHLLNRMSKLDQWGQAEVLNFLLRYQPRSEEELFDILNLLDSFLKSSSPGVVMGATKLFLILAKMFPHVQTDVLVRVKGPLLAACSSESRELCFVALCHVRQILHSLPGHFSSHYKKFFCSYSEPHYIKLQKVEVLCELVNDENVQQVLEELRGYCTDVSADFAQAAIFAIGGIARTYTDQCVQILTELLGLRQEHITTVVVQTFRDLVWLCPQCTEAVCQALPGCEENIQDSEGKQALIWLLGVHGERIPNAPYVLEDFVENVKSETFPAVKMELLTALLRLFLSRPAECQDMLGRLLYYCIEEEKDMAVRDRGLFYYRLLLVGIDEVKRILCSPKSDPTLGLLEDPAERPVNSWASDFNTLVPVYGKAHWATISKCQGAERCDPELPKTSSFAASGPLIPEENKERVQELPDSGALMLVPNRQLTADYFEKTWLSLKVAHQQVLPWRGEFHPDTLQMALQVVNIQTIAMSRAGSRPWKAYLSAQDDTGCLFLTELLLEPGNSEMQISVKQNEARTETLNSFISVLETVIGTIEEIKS
UniProt Q9UHB7, sequence (Q9UHB7 whole entry, looked up): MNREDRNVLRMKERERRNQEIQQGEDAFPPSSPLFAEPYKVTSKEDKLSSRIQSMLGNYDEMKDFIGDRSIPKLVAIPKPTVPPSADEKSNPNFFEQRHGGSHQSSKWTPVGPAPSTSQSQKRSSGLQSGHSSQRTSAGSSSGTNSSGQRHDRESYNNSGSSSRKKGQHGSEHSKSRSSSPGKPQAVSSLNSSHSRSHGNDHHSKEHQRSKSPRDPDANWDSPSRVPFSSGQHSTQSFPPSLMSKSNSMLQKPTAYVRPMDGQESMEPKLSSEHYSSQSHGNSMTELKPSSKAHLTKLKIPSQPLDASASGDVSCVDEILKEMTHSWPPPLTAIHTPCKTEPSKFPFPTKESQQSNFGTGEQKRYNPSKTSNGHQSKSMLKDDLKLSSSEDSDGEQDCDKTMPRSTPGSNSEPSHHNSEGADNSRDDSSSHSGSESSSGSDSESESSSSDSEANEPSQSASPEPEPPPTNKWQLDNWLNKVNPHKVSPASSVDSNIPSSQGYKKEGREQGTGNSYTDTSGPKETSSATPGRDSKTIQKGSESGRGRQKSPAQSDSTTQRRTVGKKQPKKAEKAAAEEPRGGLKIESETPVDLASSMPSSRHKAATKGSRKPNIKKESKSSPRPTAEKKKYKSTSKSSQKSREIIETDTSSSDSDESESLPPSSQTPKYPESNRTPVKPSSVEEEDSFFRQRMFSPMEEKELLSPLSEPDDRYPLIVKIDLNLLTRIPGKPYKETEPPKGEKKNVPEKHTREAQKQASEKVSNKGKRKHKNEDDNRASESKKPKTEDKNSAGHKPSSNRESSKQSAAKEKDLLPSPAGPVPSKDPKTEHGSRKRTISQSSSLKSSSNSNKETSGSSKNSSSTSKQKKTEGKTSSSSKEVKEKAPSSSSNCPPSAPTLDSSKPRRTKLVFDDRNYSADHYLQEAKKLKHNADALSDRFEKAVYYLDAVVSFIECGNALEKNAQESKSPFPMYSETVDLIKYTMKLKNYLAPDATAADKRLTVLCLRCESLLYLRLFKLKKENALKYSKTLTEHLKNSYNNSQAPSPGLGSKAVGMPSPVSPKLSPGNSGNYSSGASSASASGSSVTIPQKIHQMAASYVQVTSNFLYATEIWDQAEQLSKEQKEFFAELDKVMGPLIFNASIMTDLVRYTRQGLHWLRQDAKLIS
UniProt Q9NWX5, sequence (Q9NWX5 whole entry, looked up): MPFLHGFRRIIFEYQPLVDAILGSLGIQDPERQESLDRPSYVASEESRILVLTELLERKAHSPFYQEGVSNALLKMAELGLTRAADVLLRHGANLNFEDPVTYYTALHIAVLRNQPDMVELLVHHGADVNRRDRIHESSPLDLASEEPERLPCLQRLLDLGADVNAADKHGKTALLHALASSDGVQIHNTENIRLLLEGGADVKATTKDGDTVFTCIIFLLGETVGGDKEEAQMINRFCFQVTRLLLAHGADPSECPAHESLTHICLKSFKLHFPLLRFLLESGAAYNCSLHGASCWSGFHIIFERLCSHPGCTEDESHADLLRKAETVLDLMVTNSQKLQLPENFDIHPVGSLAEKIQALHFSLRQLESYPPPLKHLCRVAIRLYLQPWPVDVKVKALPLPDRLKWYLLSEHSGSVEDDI
UniProt Q9NXU5, sequence (Q9NXU5 whole entry, looked up): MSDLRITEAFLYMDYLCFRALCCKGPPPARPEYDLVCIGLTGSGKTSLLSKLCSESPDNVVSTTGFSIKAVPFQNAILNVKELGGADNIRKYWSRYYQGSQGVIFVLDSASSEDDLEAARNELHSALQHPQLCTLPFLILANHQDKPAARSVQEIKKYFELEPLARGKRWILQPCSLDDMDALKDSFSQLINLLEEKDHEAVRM
UniProt Q5JTZ9, sequence (Q5JTZ9 whole entry, looked up): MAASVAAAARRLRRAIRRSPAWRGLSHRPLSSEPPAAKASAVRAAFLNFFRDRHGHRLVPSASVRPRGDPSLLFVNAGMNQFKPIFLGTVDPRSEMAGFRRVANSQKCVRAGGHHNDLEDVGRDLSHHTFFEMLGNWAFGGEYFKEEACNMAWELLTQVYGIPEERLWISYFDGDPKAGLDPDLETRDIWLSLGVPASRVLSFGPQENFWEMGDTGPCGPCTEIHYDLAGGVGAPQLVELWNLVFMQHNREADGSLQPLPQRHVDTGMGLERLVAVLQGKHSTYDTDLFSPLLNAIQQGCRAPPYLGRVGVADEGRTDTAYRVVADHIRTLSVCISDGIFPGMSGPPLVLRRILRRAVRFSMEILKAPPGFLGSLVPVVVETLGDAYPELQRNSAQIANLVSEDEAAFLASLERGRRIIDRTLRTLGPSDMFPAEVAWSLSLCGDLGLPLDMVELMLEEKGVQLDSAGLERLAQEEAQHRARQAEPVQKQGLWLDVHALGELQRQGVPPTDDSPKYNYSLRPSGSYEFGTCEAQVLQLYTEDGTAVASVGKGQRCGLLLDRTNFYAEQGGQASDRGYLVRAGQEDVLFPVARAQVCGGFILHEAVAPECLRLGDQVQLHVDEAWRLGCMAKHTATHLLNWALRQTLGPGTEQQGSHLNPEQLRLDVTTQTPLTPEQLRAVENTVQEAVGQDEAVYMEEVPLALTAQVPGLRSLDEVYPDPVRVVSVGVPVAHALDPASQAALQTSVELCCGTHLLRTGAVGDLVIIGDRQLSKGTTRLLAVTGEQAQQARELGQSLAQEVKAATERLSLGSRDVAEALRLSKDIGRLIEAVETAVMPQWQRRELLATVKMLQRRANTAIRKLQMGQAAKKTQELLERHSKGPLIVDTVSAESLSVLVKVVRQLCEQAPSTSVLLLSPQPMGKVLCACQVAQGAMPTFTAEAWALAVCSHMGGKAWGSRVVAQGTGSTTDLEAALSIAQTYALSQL
UniProt P40616, sequence (P40616 whole entry, looked up): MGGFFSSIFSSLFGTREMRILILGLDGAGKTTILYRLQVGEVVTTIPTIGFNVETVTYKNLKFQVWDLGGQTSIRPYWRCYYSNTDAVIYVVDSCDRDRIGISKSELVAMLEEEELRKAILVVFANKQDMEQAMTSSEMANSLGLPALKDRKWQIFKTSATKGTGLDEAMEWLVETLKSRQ
UniProt Q9NRW3, sequence (Q9NRW3 whole entry, looked up): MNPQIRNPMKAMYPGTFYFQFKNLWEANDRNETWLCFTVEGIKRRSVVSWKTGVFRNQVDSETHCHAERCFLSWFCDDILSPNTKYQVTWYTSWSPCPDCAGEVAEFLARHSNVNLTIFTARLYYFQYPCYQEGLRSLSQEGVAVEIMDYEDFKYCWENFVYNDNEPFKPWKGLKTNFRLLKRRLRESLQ

Target | log2 fold change [1] | log2 fold change [2] | log2 fold change [3] | log2 fold change [4] | log2 fold change [5]
AP4B1 (UniProt Q9Y6B7) | 0.02 | 0.063 | -0.025 | 0.093 | 0.03
ASB6 (UniProt Q9NWX5) | 0.012 | 0.125 | 0.005 | 0.016 | 0.028
ABI1 isoform 9 (UniProt Q8IZP0) | -0.013 | -0.008 | -0.006 | -0.004 | -0.117
ACAT1 (UniProt P24752) | -0.007 | 0.029 | -0.016 | 0.031 | 0.024
ARL8A (UniProt Q96BM9) | 0.038 | -0.02 | -0.157 | 0.093 | 0.1
ALG8 (UniProt Q9BVK2) | 0.034 | 0.001 | 0.059 | -0.013 | -0.008
APOB (UniProt P04114) | -0.009 | 0.039 | 0.023 | -0.168 | -0.109
ABCF3 (UniProt Q9NUQ8) | 0.002 | -0.016 | 0.031 | 0.013 | 0.06
AIMP2 isoform 2 (UniProt Q13155) | 0.182 | 0.029 |  |  | 
AIFM2 (UniProt Q9BRQ8) | 0.668 (active) | 0.008 | 0.039 | -0.007 | -0.1
AGTPBP1 (UniProt Q9UPW5) | 0.131 | -0.13 | 0.051 | -0.042 | 0.03
ARHGAP21 (UniProt Q5T5U3) | 0.031 | 0.117 | 0.031 | 0.008 | 0.124
AKAP8L (UniProt Q9ULX6) | 0.011 | -0.005 | -0.001 | 0.018 | -0.02
AK2 (UniProt P54819) | 0.046 | -0.013 | 0.01 | 0.051 | -0.015
AARS2 (UniProt Q5JTZ9) | 0.014 | -0.076 | 0.026 | 0.041 | 0.045
ARMC6 (UniProt Q6NXE6) | -0.046 | -0.012 | -0.017 | 0.003 | 0.043
ANXA11 (UniProt P50995) | 0.23 (active) | 0.028 | 0.015 | 0.015 | 0.002
AKT2 (UniProt P31751) | 0.011 | 0.003 | 0.031 | 0.02 | 0.028
ACAA1 (UniProt P09110) | -0.004 | 0.007 | -0.005 | 0.046 | -0.003
ADAR isoform 4 (UniProt P55265) | -0.188 | 0.116 | 0.035 | 0.005 | 0.032
ARL15 (UniProt Q9NXU5) | 0.02 | -0.005 | 0.018 | -0.009 | 0.269
ACYP1 (UniProt P07311) | 0.019 | -0.026 | -0.036 | 0.022 | 0.052
AGPS (UniProt O00116) | -0.103 | 0.016 | 0.035 | 0.019 | -0.006
ANP32A (UniProt P39687) | 0.007 | 0.02 | 0 | 0.07 | -0.033
ACLY (UniProt P53396) | 0.011 | 0.03 | 0.004 | 0.03 | 0.023
AP3D1 isoform 5 (UniProt O14617) | 0.042 | -0.027 | 0.003 | 0.025 | -0.028
ARFGAP1 (UniProt Q8N6T3) | 0.037 | -0.091 | 0.149 | -0.081 | -0.127

Target | log2 fold change [1] | log2 fold change [2] | log2 fold change [3] | log2 fold change [4] | log2 fold change [5]
ABHD16A (UniProt O95870) | -0.011 | 0.008 | 0.07 | 0.059 | 0.028
ANXA13 isoform 2 (UniProt P27216) | 0.058 | -0.041 | -0.048 | 0.17 | 0.011
ALDH1A1 (UniProt P00352) | -0.032 | 0.006 | -0.028 | -0.011 | 0.045
ALDH2 (UniProt P05091) | 0.029 | -0.028 | -0.022 | -0.018 | 0.01
ANXA2 isoform 2 (UniProt P07355) | 0 | -0.005 | -0.019 | 0.024 | 0.02
AKR1B1 (UniProt P15121) | 0.015 | 0.066 | 0.059 | -0.146 | -0.049
ANP32E (UniProt Q9BTT0) | 0.043 | -0.005 | -0.053 | -0.038 | 0.026
ANAPC7 (UniProt Q9UJX3) | -0.008 | -0.003 | -0.002 | 0.023 | 0.048
ASCC2 (UniProt Q9H1I8) | 0.181 | 0.063 | -0.027 | -0.019 | 0.076
ARHGAP25 isoform 4 (UniProt P42331) | 0.013 | 0.016 | 0.012 | -0.046 | 0.035
ACACA isoform 4 (UniProt Q13085) | 0.001 | 0.027 | 0.019 | 0.027 | 0.085
AMPD3 isoform 4 (UniProt Q01432) | 0.02 | -0.021 | -0.012 | 0.018 | 0.093
ARL1 (UniProt P40616) | 0.094 | 0.023 | 0.051 | -0.026 | 0.026
AFF1 isoform 2 (UniProt P51825) | -0.109 | 0.133 | -0.006 | -0.087 | -0.118
ABL2 (UniProt P42684) | -0.026 | 0.016 | 0 | -0.14 | -0.105
ANXA5 (UniProt P08758) | 0.031 | 0.016 | 0.013 | 0.033 | 0.075
AFF4 (UniProt Q9UHB7) | -0.362 (active) | -0.269 | -0.081 | -0.026 | -0.052
ABHD12 isoform 2 (UniProt Q8N2K0) | 0.008 | 0.042 | 0.003 | 0.031 | 0.042
ABHD17A isoform 2 (UniProt Q96GS6) | -0.053 | -0.02 | 0.011 | -0.025 | -0.069
ARHGEF2 (UniProt Q92974) | 0.023 | -0.007 | 0.034 | 0.008 | 0.05
APOBEC3C (UniProt Q9NRW3) | -0.003 | 0.032 | 0.013 | 0.014 | -0.062
ANKRD52 (UniProt Q8NB46) | -0.004 | -0.036 | 0.056 | 0.055 | 0.004
APEX1 (UniProt P27695) | 0.055 | 0.007 | -0.007 | 0.086 | 0.131
ARAP1 (UniProt Q96P48) | 0.022 | -0.008 | 0.048 | 0.013 | -0.015
ARAF (UniProt P10398) | 0.012 | -0.002 | -0.078 | 0 | 0.002
ARL13B (UniProt Q3SXY8) | 0.087 | 0.03 | 0.012 | 0.019 | 0.145
